# Data: publication PMC7862700, “An all-to-all approach to the identification of sequence-specific readers for epigenetic DNA modifications on cytosine”
# What was measured:
# Assay in all cases: DAPPL (digital affinity profiling via proximity ligation, sequencing); 10 mM Tris-HCl pH 7.5, 50 mM NaCl, 1 mM DTT, 4% glycerol, room temperature, 30 min; GST-TFs on glutathione beads, 16-mer random dsDNA library, 0.1% formaldehyde crosslink after washing; high values mean tight binding
# FEV = molecular target: T1, FEV (Homo sapiens, UniProt Q99581 1-238); conditions: protein: recombinant; tags: N-terminal GST; dsDNA, one strand shown
# T1 sequence: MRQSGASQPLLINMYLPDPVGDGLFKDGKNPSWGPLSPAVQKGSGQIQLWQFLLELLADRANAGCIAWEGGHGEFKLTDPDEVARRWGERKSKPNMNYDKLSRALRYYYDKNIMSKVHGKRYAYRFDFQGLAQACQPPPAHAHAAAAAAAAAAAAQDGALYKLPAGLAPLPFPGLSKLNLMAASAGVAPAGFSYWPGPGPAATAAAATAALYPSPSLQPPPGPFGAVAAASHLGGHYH
# Procedure, shortened: (§1)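 Yeast served to express human transcription factors as GST fusions, which were then captured on glutathione beads and labelled with DNA barcodes. Pooled with a tag-only sample, they were incubated with 200 nmole of a 16-mer random double-stranded DNA library for 30 min at room temperature in Tris/NaCl/DTT/glycerol buffer, washed, crosslinked with 0.1% formaldehyde, ligated by proximity, amplified by PCR and sequenced. Dividing each hexamer's read frequency for a factor by its frequency for the tag-only sample gives the binding signal.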
# ETV5 = ETV5 (Homo sapiens, UniProt P41161 1-510); conditions: protein: recombinant; tags: N-terminal GST; dsDNA, one strand shown
# Chain of ETV5 (P41161 whole entry): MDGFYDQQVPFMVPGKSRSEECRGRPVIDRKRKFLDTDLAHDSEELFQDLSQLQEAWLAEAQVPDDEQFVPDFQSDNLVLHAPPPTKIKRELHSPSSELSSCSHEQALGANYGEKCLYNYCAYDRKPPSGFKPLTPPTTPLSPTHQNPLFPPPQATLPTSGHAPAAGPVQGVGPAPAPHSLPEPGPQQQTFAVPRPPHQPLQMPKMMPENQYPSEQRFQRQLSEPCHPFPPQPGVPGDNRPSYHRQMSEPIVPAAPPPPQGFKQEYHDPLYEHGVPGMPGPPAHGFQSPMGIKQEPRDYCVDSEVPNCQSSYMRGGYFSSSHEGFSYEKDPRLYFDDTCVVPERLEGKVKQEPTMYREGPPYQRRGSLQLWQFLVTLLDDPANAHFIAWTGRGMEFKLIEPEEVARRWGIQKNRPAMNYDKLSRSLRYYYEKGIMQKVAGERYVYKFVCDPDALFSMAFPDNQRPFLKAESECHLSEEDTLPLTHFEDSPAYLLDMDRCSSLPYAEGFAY
# Procedure, shortened: as §1
# HSF1 = HSF1 (Homo sapiens, UniProt Q00613 1-529); conditions: protein: recombinant; tags: N-terminal GST; chain copies: 3; dsDNA, one strand shown
# Chain of HSF1 (Q00613 whole entry): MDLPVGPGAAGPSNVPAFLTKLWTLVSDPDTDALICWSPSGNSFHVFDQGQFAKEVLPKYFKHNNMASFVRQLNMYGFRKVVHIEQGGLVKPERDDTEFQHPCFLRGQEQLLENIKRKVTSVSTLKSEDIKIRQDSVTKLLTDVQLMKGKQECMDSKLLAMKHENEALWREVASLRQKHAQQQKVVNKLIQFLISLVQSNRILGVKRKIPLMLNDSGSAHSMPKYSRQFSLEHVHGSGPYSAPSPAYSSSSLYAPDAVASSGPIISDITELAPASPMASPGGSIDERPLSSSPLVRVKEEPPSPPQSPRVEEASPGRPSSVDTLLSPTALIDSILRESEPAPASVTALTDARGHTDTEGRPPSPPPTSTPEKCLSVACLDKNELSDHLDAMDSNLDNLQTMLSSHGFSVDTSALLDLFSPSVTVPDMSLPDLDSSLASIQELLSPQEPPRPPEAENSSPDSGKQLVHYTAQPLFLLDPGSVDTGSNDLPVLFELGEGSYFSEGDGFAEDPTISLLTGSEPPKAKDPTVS
# Procedure, shortened: as §1
# SPIC = molecular target: T2, SPIC (Homo sapiens, UniProt Q8N5J4 1-248); conditions: protein: recombinant; tags: N-terminal GST; dsDNA, one strand shown
# T2 sequence: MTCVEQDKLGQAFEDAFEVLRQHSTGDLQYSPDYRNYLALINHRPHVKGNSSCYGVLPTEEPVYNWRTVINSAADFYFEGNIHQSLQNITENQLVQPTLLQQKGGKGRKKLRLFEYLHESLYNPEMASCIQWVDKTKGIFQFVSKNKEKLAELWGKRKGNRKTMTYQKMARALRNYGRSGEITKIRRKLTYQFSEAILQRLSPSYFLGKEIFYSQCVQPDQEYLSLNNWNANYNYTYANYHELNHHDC
# Procedure, shortened: as §1
# ELF4 = ELF4 (Homo sapiens, UniProt Q99607 1-663); conditions: protein: recombinant; tags: N-terminal GST; dsDNA, one strand shown
# Chain of ELF4 (Q99607 whole entry): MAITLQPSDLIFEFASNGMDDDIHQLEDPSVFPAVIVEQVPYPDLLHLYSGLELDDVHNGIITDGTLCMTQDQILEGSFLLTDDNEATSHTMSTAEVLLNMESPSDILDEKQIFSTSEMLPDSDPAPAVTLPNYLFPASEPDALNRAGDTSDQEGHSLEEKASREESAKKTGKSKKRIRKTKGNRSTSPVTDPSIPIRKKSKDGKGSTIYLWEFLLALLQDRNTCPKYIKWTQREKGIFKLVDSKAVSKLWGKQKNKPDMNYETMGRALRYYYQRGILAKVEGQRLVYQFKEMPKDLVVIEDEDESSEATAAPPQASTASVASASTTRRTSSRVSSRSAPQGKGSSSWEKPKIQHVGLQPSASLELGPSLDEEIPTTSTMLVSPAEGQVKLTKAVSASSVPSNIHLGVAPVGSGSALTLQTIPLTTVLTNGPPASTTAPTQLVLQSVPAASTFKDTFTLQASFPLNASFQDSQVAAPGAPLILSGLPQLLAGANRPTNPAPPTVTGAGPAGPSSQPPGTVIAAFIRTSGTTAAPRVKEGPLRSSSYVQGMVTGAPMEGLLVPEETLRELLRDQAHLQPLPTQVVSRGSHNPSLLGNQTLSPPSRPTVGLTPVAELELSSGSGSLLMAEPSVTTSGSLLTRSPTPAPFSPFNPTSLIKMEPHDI
# Procedure, shortened: as §1
# ELK4 = molecular target: T3, ELK4 (Homo sapiens, UniProt P28324-2 1-405); conditions: protein: recombinant; tags: N-terminal GST; dsDNA, one strand shown
# T3 sequence: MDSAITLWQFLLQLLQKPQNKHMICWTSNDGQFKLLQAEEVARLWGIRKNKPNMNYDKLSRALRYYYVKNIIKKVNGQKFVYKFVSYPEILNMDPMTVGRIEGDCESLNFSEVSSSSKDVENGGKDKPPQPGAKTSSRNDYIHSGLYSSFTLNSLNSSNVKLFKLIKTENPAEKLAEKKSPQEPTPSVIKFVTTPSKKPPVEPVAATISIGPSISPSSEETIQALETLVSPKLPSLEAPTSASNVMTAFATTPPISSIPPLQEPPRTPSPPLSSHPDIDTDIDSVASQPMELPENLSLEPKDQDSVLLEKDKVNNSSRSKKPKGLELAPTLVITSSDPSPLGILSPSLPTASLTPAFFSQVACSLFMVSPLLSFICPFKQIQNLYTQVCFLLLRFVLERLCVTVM
# Procedure, shortened: as §1
# ETV2 = molecular target: T4, ETV2 (Homo sapiens, UniProt O00321 1-342); conditions: protein: recombinant; tags: N-terminal GST; dsDNA, one strand shown
# T4 sequence: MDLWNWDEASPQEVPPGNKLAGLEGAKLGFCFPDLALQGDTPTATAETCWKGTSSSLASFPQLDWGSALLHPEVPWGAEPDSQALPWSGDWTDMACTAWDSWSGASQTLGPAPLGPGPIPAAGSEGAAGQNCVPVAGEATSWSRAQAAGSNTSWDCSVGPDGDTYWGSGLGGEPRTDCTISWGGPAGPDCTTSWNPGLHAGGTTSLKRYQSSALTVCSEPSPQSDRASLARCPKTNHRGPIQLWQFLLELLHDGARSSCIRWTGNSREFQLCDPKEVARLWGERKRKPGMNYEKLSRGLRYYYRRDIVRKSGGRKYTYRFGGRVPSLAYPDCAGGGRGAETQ
# Procedure, shortened: as §1
# ELF3 = molecular target: T5, ELF3 (Homo sapiens, UniProt P78545 1-371); conditions: protein: recombinant; tags: N-terminal GST; dsDNA, one strand shown
# T5 sequence: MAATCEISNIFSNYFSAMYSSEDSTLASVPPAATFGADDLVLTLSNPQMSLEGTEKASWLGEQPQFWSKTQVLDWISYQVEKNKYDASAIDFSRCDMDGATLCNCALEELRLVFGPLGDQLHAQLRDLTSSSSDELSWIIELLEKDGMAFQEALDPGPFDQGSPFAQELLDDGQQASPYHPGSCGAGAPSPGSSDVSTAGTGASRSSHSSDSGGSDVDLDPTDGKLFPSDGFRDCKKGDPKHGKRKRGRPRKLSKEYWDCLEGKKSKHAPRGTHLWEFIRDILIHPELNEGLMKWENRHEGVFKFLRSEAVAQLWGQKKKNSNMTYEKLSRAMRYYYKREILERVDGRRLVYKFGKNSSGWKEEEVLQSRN
# Procedure, shortened: as §1
# CRX = CRX (Homo sapiens, UniProt O43186 1-299); conditions: protein: recombinant; tags: N-terminal GST; dsDNA, one strand shown
# Chain of CRX (O43186 whole entry): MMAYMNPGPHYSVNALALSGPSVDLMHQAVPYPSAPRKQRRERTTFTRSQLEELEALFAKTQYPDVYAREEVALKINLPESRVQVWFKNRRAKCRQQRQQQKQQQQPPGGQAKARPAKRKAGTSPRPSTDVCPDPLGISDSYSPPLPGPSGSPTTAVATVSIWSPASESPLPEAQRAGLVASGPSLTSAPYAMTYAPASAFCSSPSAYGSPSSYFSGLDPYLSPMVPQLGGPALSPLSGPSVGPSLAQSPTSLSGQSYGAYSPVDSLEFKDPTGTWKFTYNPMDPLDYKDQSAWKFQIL
# Procedure, shortened: as §1
# ETV1 = ETV1 (Homo sapiens, UniProt P50549 1-477); conditions: protein: recombinant; tags: N-terminal GST; dsDNA, one strand shown
# Chain of ETV1 (P50549 whole entry): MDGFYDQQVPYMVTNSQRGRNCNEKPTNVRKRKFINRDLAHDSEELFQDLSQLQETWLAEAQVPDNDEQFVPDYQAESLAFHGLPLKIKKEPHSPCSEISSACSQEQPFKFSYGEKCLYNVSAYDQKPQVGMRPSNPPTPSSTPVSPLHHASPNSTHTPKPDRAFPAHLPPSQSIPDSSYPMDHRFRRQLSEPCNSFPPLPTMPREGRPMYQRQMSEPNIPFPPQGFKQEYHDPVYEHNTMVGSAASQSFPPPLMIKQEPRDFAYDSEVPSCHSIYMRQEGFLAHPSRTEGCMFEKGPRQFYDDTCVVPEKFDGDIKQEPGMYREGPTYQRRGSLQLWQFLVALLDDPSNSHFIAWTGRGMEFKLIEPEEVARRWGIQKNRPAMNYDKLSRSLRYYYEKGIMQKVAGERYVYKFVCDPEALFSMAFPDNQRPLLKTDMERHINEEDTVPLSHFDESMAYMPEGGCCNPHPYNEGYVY
# Procedure, shortened: as §1
# ERF = molecular target: T6, ERF (Homo sapiens, UniProt P50548 1-548); conditions: protein: recombinant; tags: N-terminal GST; dsDNA, one strand shown
# T6 sequence: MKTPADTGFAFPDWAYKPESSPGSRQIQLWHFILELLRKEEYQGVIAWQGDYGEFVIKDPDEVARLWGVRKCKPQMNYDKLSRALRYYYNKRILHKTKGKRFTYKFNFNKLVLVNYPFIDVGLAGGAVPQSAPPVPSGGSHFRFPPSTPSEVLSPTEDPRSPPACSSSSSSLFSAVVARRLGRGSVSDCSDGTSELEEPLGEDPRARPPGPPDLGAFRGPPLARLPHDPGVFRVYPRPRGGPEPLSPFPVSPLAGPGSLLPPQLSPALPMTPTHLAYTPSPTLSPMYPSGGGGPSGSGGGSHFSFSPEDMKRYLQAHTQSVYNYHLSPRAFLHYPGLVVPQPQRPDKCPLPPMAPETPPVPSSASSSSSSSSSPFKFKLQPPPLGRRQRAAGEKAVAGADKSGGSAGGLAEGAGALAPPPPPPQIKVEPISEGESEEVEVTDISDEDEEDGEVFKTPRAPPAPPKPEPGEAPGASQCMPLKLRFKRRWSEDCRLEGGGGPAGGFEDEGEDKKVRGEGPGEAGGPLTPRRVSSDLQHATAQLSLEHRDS
# Procedure, shortened: as §1
# ETV3L = molecular target: T7, ETV3L (Homo sapiens, UniProt Q6ZN32 1-361); conditions: protein: recombinant; tags: N-terminal GST; dsDNA, one strand shown
# T7 sequence: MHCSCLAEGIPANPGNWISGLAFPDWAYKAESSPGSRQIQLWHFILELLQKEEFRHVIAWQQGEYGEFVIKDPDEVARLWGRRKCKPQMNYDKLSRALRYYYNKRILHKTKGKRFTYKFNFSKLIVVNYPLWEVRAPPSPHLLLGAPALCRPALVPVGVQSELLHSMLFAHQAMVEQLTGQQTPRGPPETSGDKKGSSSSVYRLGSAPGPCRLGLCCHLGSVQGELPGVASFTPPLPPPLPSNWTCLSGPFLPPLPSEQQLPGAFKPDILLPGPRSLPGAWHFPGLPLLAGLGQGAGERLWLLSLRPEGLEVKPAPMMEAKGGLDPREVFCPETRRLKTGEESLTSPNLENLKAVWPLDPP
# Procedure, shortened: as §1
# ETS2 = molecular target: T8, ETS2 (Homo sapiens, UniProt P15036 1-469); conditions: protein: recombinant; tags: N-terminal GST; dsDNA, one strand shown
# T8 sequence: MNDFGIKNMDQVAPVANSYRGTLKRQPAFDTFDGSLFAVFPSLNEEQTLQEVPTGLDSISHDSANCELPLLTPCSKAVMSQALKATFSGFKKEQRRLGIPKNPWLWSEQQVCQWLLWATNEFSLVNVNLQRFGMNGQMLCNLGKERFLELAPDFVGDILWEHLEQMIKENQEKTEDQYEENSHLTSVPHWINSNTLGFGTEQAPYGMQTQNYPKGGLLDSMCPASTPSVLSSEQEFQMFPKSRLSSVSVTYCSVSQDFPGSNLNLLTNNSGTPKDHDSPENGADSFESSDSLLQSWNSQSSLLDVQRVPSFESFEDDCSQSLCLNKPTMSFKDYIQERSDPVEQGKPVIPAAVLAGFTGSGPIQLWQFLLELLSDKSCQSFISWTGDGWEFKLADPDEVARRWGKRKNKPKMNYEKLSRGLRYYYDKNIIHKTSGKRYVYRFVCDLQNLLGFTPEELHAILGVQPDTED
# Procedure, shortened: as §1
# SPDEF = molecular target: T9, SPDEF (Homo sapiens, UniProt O95238 1-335); conditions: protein: recombinant; tags: N-terminal GST; dsDNA, one strand shown
# T9 sequence: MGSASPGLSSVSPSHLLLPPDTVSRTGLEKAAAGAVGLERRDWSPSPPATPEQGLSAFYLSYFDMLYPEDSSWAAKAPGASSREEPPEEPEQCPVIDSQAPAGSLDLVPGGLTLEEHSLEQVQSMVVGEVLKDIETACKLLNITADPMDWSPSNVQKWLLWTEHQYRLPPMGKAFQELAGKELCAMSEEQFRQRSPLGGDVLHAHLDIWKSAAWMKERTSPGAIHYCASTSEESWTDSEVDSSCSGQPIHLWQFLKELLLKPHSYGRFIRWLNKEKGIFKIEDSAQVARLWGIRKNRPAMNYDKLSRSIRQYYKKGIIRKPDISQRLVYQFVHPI
# Procedure, shortened: as §1
# ETV7 = molecular target: T10, ETV7 (Homo sapiens, UniProt Q9Y603 1-341); conditions: protein: recombinant; tags: N-terminal GST; dsDNA, one strand shown
# T10 sequence: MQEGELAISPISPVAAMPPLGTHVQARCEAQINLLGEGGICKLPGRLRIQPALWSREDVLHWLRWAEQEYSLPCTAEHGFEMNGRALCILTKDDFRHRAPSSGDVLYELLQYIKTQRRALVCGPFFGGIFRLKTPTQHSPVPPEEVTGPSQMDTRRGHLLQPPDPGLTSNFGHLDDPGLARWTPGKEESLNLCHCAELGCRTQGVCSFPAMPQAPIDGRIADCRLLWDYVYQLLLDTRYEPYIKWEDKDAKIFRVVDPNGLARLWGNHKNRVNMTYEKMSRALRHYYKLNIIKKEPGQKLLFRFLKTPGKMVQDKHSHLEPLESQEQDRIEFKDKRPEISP
# Procedure, shortened: as §1
# ELF5 = molecular target: T11, ELF5 (Homo sapiens, UniProt Q9UKW6-2 1-255); conditions: protein: recombinant; tags: N-terminal GST; dsDNA, one strand shown
# T11 sequence: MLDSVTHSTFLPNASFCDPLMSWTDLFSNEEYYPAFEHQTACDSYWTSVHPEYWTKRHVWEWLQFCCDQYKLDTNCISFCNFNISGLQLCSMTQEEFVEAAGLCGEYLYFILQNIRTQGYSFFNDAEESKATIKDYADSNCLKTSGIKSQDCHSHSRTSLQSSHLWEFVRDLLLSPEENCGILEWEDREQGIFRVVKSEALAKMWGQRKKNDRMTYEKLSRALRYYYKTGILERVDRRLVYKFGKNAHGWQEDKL
# Procedure, shortened: as §1
# ETV6 = ETV6 (Homo sapiens, UniProt P41212 1-452); conditions: protein: recombinant; tags: N-terminal GST; dsDNA, one strand shown
# Chain of ETV6 (P41212 whole entry): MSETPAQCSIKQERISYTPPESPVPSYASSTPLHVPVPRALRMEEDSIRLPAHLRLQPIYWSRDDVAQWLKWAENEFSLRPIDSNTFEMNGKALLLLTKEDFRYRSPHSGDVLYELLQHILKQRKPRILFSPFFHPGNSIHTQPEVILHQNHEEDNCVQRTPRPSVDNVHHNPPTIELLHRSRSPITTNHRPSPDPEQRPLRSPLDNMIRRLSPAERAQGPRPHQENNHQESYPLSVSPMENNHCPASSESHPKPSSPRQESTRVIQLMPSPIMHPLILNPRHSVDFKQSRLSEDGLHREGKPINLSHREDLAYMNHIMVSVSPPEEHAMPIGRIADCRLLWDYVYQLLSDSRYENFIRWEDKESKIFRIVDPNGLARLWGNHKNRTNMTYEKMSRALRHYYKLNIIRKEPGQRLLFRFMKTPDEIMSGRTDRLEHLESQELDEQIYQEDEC
# Procedure, shortened: as §1
sequence,measurement,setting,value
TTATAG,binding signal,FEV,"1.17 fold enrichment (6-mer frequency, TF over GST control)"
same,binding signal,ETV5,"1.29 fold enrichment (6-mer frequency, TF over GST control)"
same,binding signal,HSF1,"1.8 fold enrichment (6-mer frequency, TF over GST control)"
same,binding signal,SPIC,"1.38 fold enrichment (6-mer frequency, TF over GST control)"
same,binding signal,ELF4,"1.13 fold enrichment (6-mer frequency, TF over GST control)"
same,binding signal,ELK4,"1.24 fold enrichment (6-mer frequency, TF over GST control)"
same,binding signal,ETV2,"1.07 fold enrichment (6-mer frequency, TF over GST control)"
same,binding signal,ELF3,"1.27 fold enrichment (6-mer frequency, TF over GST control)"
same,binding signal,CRX,"2.46 fold enrichment (6-mer frequency, TF over GST control)"
same,binding signal,ETV1,"1.18 fold enrichment (6-mer frequency, TF over GST control)"
same,binding signal,ERF,"1.24 fold enrichment (6-mer frequency, TF over GST control)"
same,binding signal,ETV3L,"1.28 fold enrichment (6-mer frequency, TF over GST control)"
same,binding signal,ETS2,"1.33 fold enrichment (6-mer frequency, TF over GST control)"
same,binding signal,SPDEF,"1.19 fold enrichment (6-mer frequency, TF over GST control)"
same,binding signal,ETV7,"1.24 fold enrichment (6-mer frequency, TF over GST control)"
same,binding signal,ELF5,"1.15 fold enrichment (6-mer frequency, TF over GST control)"
same,binding signal,ETV6,"1.16 fold enrichment (6-mer frequency, TF over GST control)"
